PBM binding z-score data for 40 sequences are collected here from the supplement of paper PMC6555819.

In this experiment the test system is VDR:RXRa (NR concentration 270 nM, RXRa partner concentration 90 nM). Kind of experiment: PBM binding z-score (relative to random genomic background probes); higher = stronger binding; sequences stand for … in GC…GCGATTGACAGCGTAGAATGAAGG
The protocol:
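Protein-binding microarray (Agilent 4x180K custom design, double-stranded 60-nt probes: 5' GC cap, 34-nt variable region, 24-nt constant primer region; full probe sequence given). Purified or IVT nuclear receptor:RXRα heterodimers (3:1 NR:RXRα, mostly 270:90 nM) or homodimers were incubated for 1 h in PBS with 2% milk and no ligand, then detected with Alexa488 antibodies. Fluorescence from o1-orientation probes (~5 replicates averaged) was converted to z-scores against 500 random hg19 background probes. Variable regions are seed direct-repeat (DR0–DR5) sites, all their single-nucleotide variants and half-site ablations.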
Turning to AGAACGAGGGCAATGAGTTAATAGCACGGGTGGC, the PBM binding z-score is 4.04.

With TGAATGAGGTTAAACATCAGGGAACGTGGCGTCG, the PBM binding z-score came to 1.87.

Sequence TCATATAGGTAAACAGGTGCAAGTCCGTAAGTTA displayed a PBM binding z-score of 3.49.

Sequence TCTCGTAGATCAGCAGGTTAAGAAAGCTGGCCAA had a PBM binding z-score of 0.21.

As to CGTCAAATTTCAAGGTAACGTAACAGAAAGCAGC, the PBM binding z-score worked out at 0.0191.

GTACCAAGCTGAATAGGTCGTTGATGAGTAGGCG showed a PBM binding z-score of -0.239.

Sequence CGGACTAGGTCAAGGACAGTGAATCTCCGCACGC displayed a PBM binding z-score of 0.867.

Consider CCAGACAGGTGCGAAGGTAACTCAGCCTCGATTA, for which the PBM binding z-score is -0.435.

In the case of GCATATAGGTAATACAAGGTGATAGTCCGATTGT, the PBM binding z-score was -0.0322.

As to CCTTACGGGTCACTACAGGTTATAGCATCGGAGT, the PBM binding z-score was 4.06.

As for ATGTCTAGGTAAAAGTTCAGTGAATCCCGAGGAT, the PBM binding z-score worked out at 1.3.

For ACAGACAGGTGAGTGGAGGTAACTCAGCTGGACG, the PBM binding z-score was -0.0789.

In the case of TCTTATAGGTAAAAGGTGAAAGTCGGTGTGGTAA, the PBM binding z-score was 1.66.

On to CCGACTGCGGCAAAGGTTACCATACTCAGTACGA, for which the PBM binding z-score is 0.959.

In turn, CCGAATGGGGCAAAGGTTACCATACTCAGTACGA registered a PBM binding z-score of 1.77.

As to CAAACTACGTCACAGAGGTCAAAGTCCGTGCGTA, the PBM binding z-score stood at 5.85.

In turn, TCTGTTAGGTCAACGATGGTCAGCTAATCTGCTA had a PBM binding z-score of 2.46.

CCTTACGGGTGACTGACAGGTTATAGCATTTGGA gave a PBM binding z-score of 0.132.

On to TGTCAAAGTTCAAAGGTAACATAAGTATCCACAC, for which the PBM binding z-score amounted to 5.14.

In the case of CCTAGTAGGTCAAGGTCACACACGCTATAGGTAC, the PBM binding z-score worked out at 5.04.

For the sequence ATCTCTAGGTAAGACTCAGGTCAGTGAAGAACGC, the PBM binding z-score was 0.693.

The sequence CGTCCAAGGTCAATGCTAGGTCAGTGTAAGCATT registered a PBM binding z-score of 4.85.

ATACCAAGGTGAACGTGAGGTCGTTGATACTAAC came in with a PBM binding z-score of 4.41.

In the case of CCTACTGGGCCATCAGGTCATTGAAATCAACGTT, the PBM binding z-score was 1.28.

In the case of GATAAAGGGTCAAGGCCAGAGTACGCGTATTGAT, the PBM binding z-score was 4.56.

On to TCATATATGTAAAAGGTGAAAGTCGGTGTGGTAA, for which the PBM binding z-score worked out at 1.24.

Turning to ACTAGCAGGCCAAGGGTCTCTCAAGATTAGTCCG, the PBM binding z-score is -0.657.

Consider CCGACTGAGGCAGAAAGGTTACCATACCATCCGG, for which the PBM binding z-score stood at 0.732.

The sequence ACATGTAGGTTAGCTGGGGTCATTCAGACTAGGC had a PBM binding z-score of 6.43.

Sequence CCGACTGTGGCATAAGGTTACCATAAGCCAGCCC yielded a PBM binding z-score of 0.153.

For the sequence CATCCAAGGTCAGCAGGTCAGTGAAAGCGACGTG, the PBM binding z-score came to 4.18.

The sequence TGAATGAGGTTATAAGATGAGGGAACGTTGCAAA displayed a PBM binding z-score of 0.832.

TAGCCTAGGTCATACGGGCCAGTATAGTGTCGGC came in with a PBM binding z-score of 3.08.

TCTAGTTAGTCAAAGGTCACACACTCGAAATGCG displayed a PBM binding z-score of 4.97.

CCTAGTTGGTCGGGAGGTCACACACCGGATATGA came in with a PBM binding z-score of 3.78.

Turning to GCGACTGGGGTAAAGCAGGTTACCATAAGGTTGG, the PBM binding z-score is 1.15.

Turning to ATCGAAAGGTCGACGAGATGAGTATACACCGTTT, the PBM binding z-score amounted to 2.46.

In turn, CCTACTAGGCCAAGGTCATTGATCAGTCAAAGCA returned a PBM binding z-score of 3.48.

As to CCTGCTAGGTCATTGGTCAGCTAAAGCAGCTCGC, the PBM binding z-score was 2.1.

As to GTTTACGGGTCAAAGGTTATAGCATGAATAGAAT, the PBM binding z-score was determined as 5.82.
